Screen size: about 65,000 compounds; about 2,100 (3.2%) showed an effect of 50% or more. The median lay at about -52%. What follows is part of a selection rich in strong results, with near analogues and random picks from the rest.

This is an account of results in ChEMBL document CHEMBL4513216, “Probing the Open Global Health Chemical Diversity Library for Multistage-Active Starting Points for Next-Generation Antimalarials” (ACS Infect Dis, 2020).

The test has as its system Plasmodium falciparum. In words: Screen against P. falciparum Asexual Blood Stage (ABS), at 5uM. The format is functional, Dd2. As to conditions: tested at 5 uM.
As for `COc1ccccc1C(NCc1ccc(SC)cc1)c1nccn1C` (stereo unspecified), the INHIBITION turned out to be 69.7%. With `O=C1NCCCc2[nH]c(Cc3cccc(Cl)c3)nc21` the figure was -167%. With `COC(=O)NCCC(=O)NC(c1ccc(Cl)cc1)C(F)(F)F` (stereo unspecified) the figure was 63.6%. With `CC(C)Cn1cc2nc(N3CCC(O)CC3)[nH]cc-2c1=O` the figure was -52.3%; with `CC(C)(C)n1ncc2c1CCCC2NCc1ccc2ncccc2c1` (stereo unspecified), -1.42%. For the compound `NCCC1CN(c2nc(-c3ccccc3)nc3c2CCNC3)CCO1` (stereo unspecified), the INHIBITION is reported as 66.1%. For `c1cnn(Cc2cnc3n2CCN(CC2CCCCC2)C3)c1` the value was 4.97%; for `Cc1nc(-n2nc(-c3cccs3)cc2N)[nH]c(=O)c1C`, -26.1%; for `O=C(c1ccco1)N1CC[C@@H]2O[C@@H](COCCN3CCCC3)CC[C@@H]21`, -86.1%. Regarding `c1cc(CN(CCCn2ccnc2)Cc2ccoc2)ccn1`, the INHIBITION is listed as -27%. With `Cc1nc2cc(C3CCN(Cc4cccc(F)c4F)C3)nn2c(O)c1C.O=C(O)CC(O)(CC(=O)O)C(=O)O` (stereo unspecified) the figure was 59.6%; with `COCC(=O)NCc1cnc(C)nc1-c1cn(C)c2ccc(OC)cc12`, -88.7%; with `COCC(c1cccc(C(F)(F)F)c1)N(C)C(=O)c1ccncc1` (stereo unspecified), -196%. Turning to `Cc1nc(NC2CCCCC2)cc(C2CCCNC2)n1` (stereo unspecified), the INHIBITION is -0.566%. For `CCn1c(CN2CCN(CC(N)=O)CC2)nc2c(F)cccc21` the value was -147%. Take `COc1ccc(Oc2ncccc2F)cc1CN1CCCC1`: the INHIBITION amounted to 15.9%. In the case of `Cc1ccc2c(c1)C1(CCNCC1)CN2C(=O)C(C)C`, the INHIBITION is reported as 32.6%.

As to `Cc1cc(C(=O)N2CCCC(N3CCNC3=O)C2)nn1C(C)(C)C` (stereo unspecified), the INHIBITION stood at -37.9%.

As to `CCNC(=O)[C@@H]1C[C@H](N)CN1Cc1ccc(Sc2ccc(C)cc2)o1`, the INHIBITION was 64.6%. As for `Cc1cc(C)n(CC2CN(Cc3cnc(C)s3)CCO2)n1` (stereo unspecified), the INHIBITION was determined as 53.2%. On to `O=C(C(CNCc1ccsc1)c1ccccc1)N1CCOCC1` (stereo unspecified), for which the INHIBITION is 63.6%. With `CCOCC1CN(C(=O)c2cccs2)Cc2cnn(CC3CC3)c21` (stereo unspecified) the figure was 18.5%; with `CN1CCCc2c1nc1c(c2N)CCC1`, -49.7%.

Consider `CN(C)[C@@H]1CN(Cc2ccccn2)C[C@H]1c1cn(C)c2ccccc12`, for which the INHIBITION was determined as 52.6%. For `CN1CCCC1CNC(=O)CCCOc1ccc(I)cc1` (stereo unspecified), the INHIBITION was found to be 59.8%. With `CN(Cc1cccnc1)[C@@H]1CN(Cc2nccn2C)[C@@H]2CCCO[C@H]12`, the INHIBITION is given as -13.9%. In the case of `NCC1Cc2cc(F)cc(-c3cnccn3)c2O1` (stereo unspecified), the INHIBITION is given as 19.1%. For the compound `CC(C)n1ccnc1CN1CCCN(C(=O)c2cnc[nH]2)CC1`, the INHIBITION came out at 60.4%. For `CCC[C@@H]1CN(C(=O)c2ccccc2C(C)=O)C[C@H]1N(C)C` the value was -112%; for `CCc1ccc(NC(=O)CCN2CC(n3nc(C)cc3C)C2)cc1`, -12.9%; for `Cc1cc(-c2cccnc2)nc(C2CCCN2S(C)(=O)=O)n1` (stereo unspecified), -29.8%.

Regarding `CCc1ccc2nc(C)cc(C(=O)N[C@@H]3CNC[C@H]3O)c2c1`, the INHIBITION is -22%.

As for `COc1ccc2c(c1)C(=O)NC1(CC2)CCN(Cc2ccccn2)C1` (stereo unspecified), the INHIBITION is on record as -30.5%. Regarding `CCSc1ccccc1C(=O)NCCN1CCC(c2cccs2)CC1`, the INHIBITION is on record as 30.9%. Consider `CC(C)N1CCOCC2(CCCN(C(=O)c3cncn3C)C2)C1` (stereo unspecified), for which the INHIBITION is given as -78.3%. With `Cc1cc(N2CCC3(CCCN(CCO)C3=O)C2)nc2ccccc12` (stereo unspecified) the figure was 19.1%.

In the case of `COc1ccccc1C1(CNc2cn[nH]c(=O)c2Cl)CC1`, the INHIBITION was -7.64%. For `CCOc1nc2cnccc2n(CC(=O)NCc2ccc(C)cc2)c1=O` the value was -10.3%; for `CCOCc1nc2c(c(N(C)Cc3ccsc3)n1)CCNCC2`, 64.4%; for `COc1ccc(CNC2CCN(c3ccccc3)C2)c(OC)c1OC` (stereo unspecified), 55.2%.

Consider `N#Cc1cccc(CN2C(=O)c3ccccc3CS2(=O)=O)c1`, for which the INHIBITION was -37.5%. Consider `CC(C)c1nc(C2CCCN2CCS(=O)(=O)c2ccccc2)no1` (stereo unspecified), for which the INHIBITION is listed as -158%. For `Cc1cc(C)c2nc(C3CC3)cc(C(=O)N3CCCC3C(N)=O)c2c1` (stereo unspecified) the value was -98.6%.

Take `CCCc1nc(N2CCCN(c3ncccn3)CC2)c2cnn(C)c2n1`: the INHIBITION is -2.15%. For `O=C(c1ccccc1)N1C[C@@H]2CCCO[C@@H]2[C@H](N2CCCC2)C1` the value was -41.1%.

On to `Cn1c(CN2CCOCC2)cc(=O)c(O)c1CN1CCCC1`, for which the INHIBITION is recorded as -205%.

For `COCCn1cncc1CN1CCCC(C(=O)Cc2ccccc2)C1` (stereo unspecified), the INHIBITION was determined as -43.6%. With `Cc1ccc(CN2CCC3(C2)C(=O)N(CC2CC2)c2ccccc23)s1` (stereo unspecified) the figure was -74.8%; with `Cc1ccc([C@]2(O)CC[C@H]3CN(Cc4ccc(Cl)cc4Cl)C[C@H]32)nc1`, 66.6%. With `CC(=O)N1CCc2nc(-c3ccc(F)cc3)nc(NC(C)C)c2CC1` the figure was 6.79%; with `Cn1ccc(CN2CCCC23CCN(Cc2ccccc2F)CC3)n1`, 0.737%.
